{"source": "PubChem BioAssay (NCI)", "note": "About 83,000 compounds went through this panel and 20% of them were active in at least one assay; those are over-represented in the sample as a whole.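 Percent growth is the endpoint: 0 to 100 indicates growth inhibition (40 means 60% inhibition), 0 means no net growth, and negative values indicate cell death.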 Unmarked numbers belong to inactive results. Active and inactive are the calls of the source. How the source made its calls: active means growth percent below 10; inactive means the rest.", "data": [{"test_system": "HL-60(TB) leukemia", "assay": "NCI-60 one-dose screen, 48 h (100 = growth as untreated, 0 = no growth, -100 = all killed)", "conditions": "10 µM unless noted", "values": [{"smiles": "c1ccc2c(-c3c4ccsc4cc4[nH]c5ccccc5c34)c[nH]c2c1", "growth": "14.3%"}, {"smiles": "Cc1cc(C)n(-c2nnc3n2N=C(c2ccc(-c4ccccc4)cc2)CS3)n1", "growth": "7.07% (active)"}, {"smiles": "O=C(NN1C(=O)c2cc(C(=O)O)c(C(=O)O)cc2C1=O)c1ccncc1", "growth": "109%"}, {"smiles": "CN(C)c1ccc(-c2ccc3c(c2)c(-c2ccccc2)nc(=O)n3C)cn1", "growth": "43.5%"}, {"smiles": "CCCCCCC(CCCC)COC(=O)c1ccc(Cl)cc1", "note": "(stereo not given)", "growth": "100%"}, {"smiles": "CCCCC(O)(c1ccc(Cl)cc1)C(CN1CCOCC1)c1ccc(Cl)cc1", "note": "(stereo not given)", "growth": "53.6%"}, {"smiles": "Nc1ccccc1-c1ccn[nH]1", "growth": "95.6%"}, {"smiles": "COc1ccc2c(c1)c(-c1nc(-c3c[nH]c4ccncc34)cs1)cn2C", "growth": "-61.5% (active)"}, {"smiles": "C/C(=N/NC(N)=S)c1sc(Nc2cccc(Cl)c2)nc1C", "growth": "65%"}, {"smiles": "O=C(O)c1cccc([N+](=O)[O-])c1O", "growth": "78.2%"}, {"smiles": "COc1ccc(-n2cc(-c3cc(OC)c(OC)c(OC)c3)n(C(C)=O)c2=O)cc1", "growth": "126%"}, {"smiles": "O=C1/C(=C\\c2ccc([N+](=O)[O-])cc2)CS(=O)(=O)C/C1=C/c1ccc([N+](=O)[O-])cc1", "growth": "-38.4% (active)"}, {"smiles": "COc1cc2cc3c(nc2cc1OC)CCN3Cc1ccc(NC(=O)Nc2cc(C(F)(F)F)cc(C(F)(F)F)c2)cc1", "growth": "81.5%"}, {"smiles": "Cc1sc2ncn(CC(=O)Nc3ccc(S(N)(=O)=O)cc3)c(=O)c2c1C", "growth": "103%"}, {"smiles": "CCN(CC)CCOc1ccc(Cl)c(C)c1", "growth": "113%"}, {"smiles": "Nc1ccc(S(=O)(=O)Nc2cc(F)cc(F)c2)cc1", "growth": "73%"}, {"smiles": "Cn1cc(CC2CC(=O)N(c3ccccc3)C2=O)sc1=NC(=O)c1ccccc1", "note": "(stereo not given)", "growth": "114%"}, {"smiles": "N#C/C(=N\\Nc1ccccc1)C(=O)Nc1cc(-c2ccccc2)nn1-c1ccccc1", "growth": "35.4%"}, {"smiles": "COc1cc(NCCCCCNC(C)(C)C)c2ncccc2c1", "growth": "128%"}, {"smiles": "COc1ccc(C2c3ccc4ccccc4c3Oc3ncn(CCCn4ccnc4)c(=N)c32)cc1OC", "note": "(stereo not given)", "growth": "40.7%"}, {"smiles": "COc1ccc(Oc2nc(NC3CCCC3)nc(Sc3ccc(OC)cc3)n2)cc1", "growth": "48.3%"}, {"smiles": "Clc1ccccc1N=Cc1ccc2c(c1)OCO2", "growth": "94.6%"}, {"smiles": "CC1=CCC[C@@H]2C1(C)CC[C@H](C)[C@@]2(C)CC1=CC(=O)C(SC(C)(C)C)=CC1=O", "note": "(stereo not given in full)", "growth": "56.4%"}, {"smiles": "COc1ccc(CN2CCc3c(Cl)nc(N)nc3C2=O)c(OC)c1", "growth": "12.3% [100 µM]"}, {"smiles": "COc1cc(C2CC(=O)c3ccccc3N2)cc(OC)c1OC", "note": "(stereo not given)", "growth": "98.8%"}, {"smiles": "Nc1[nH]nc(Nc2ccccc2)c1-c1nc2ccccc2s1", "growth": "16.6%"}, {"smiles": "N#Cc1c(N)n(C2OC(CO)C(O)C2O)c2ncnc(N)c12", "note": "(stereo not given)", "growth": "-67.1% (active)"}, {"smiles": "Cn1cc(-c2csc(-c3c[nH]c4ccc(F)cc34)n2)c2cnccc21", "growth": "-59.4% (active)"}, {"smiles": "CC1=C(C)C(=O)C(C(C)C2=C(C)C(=O)C(C)=C(C)C2=O)=C(C)C1=O", "growth": "42.5%"}, {"smiles": "COc1ccccc1-n1c(-c2csc(NC(C)=O)n2)n[nH]c1=S", "growth": "96.6%"}, {"smiles": "C=CC[P+](c1ccccc1)(c1ccccc1)c1ccccc1", "growth": "4.03% (active)"}, {"smiles": "COc1cccc(/C=C/C(=O)c2cc3c(N)c(C(=O)Nc4cccc5ccccc45)sc3nc2C)c1", "growth": "3.98% (active)"}, {"smiles": "O=C(Nc1ccc(F)cc1F)c1cc(Cl)ccc1O", "growth": "-31.4% (active)"}, {"smiles": "CCCCN=C(N)c1ccc(OCCSCCOc2ccc(C(N)=NCCCC)cc2)cc1", "growth": "38.8%"}, {"smiles": "O=CN(SSN(C=O)C1CCCCC1)C1CCCCC1", "growth": "77.2%"}, {"smiles": "Nc1nc2ccccc2c2c(=O)c3cc(F)ccc3sc12", "growth": "99.4%"}, {"smiles": "O=C1/C(=C/c2ccc(Br)cc2)C=C(c2ccccc2)N1CCc1ccccc1", "growth": "83.8%"}, {"smiles": "O=C(/C=C/c1ccccc1)Nc1ncc(Cc2ccccc2)s1", "growth": "-45.3% (active)"}, {"smiles": "CCOC(=O)Nc1ccc2c3c(cccc13)-c1ccccc1-2", "growth": "6.94% (active)"}, {"smiles": "CCOC(=O)C1CCc2c(ccc3ccccc23)N1CCC#N", "note": "(stereo not given)", "growth": "110%"}]}]}
